Assay outcomes as filed in PubChem.
Compounds with a hit are over-represented: about 2.4% of the library has one in this group of screens.
Epigenetic reg – epigenetic control regulation, reporter derepression; murine LDR cells, GFP reporter derepression, 30 h; Potency, µM (series often up to 53.9 µM), for the others: top-dose GFP activation, usual class: activators; AID 1865; hit rate 0.2% among 280,000; further: % of control where 0% means no effect; nearly all actives have a fitted effect of over 60% in size
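In this reporter-derepression format, murine cells bearing a silenced integrated CMV-GFP locus incubate with test compound (30 h, 37 C), then are washed and imaged; fluorescent objects of 20–120 um count as induced cells.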
PINK1 expr mod – PINK1 expression modulation; hit rate 0.2% among 410,000; PINK1 immunofluorescence, high-content cytometry, 24 h; Potency, µM (titrated, usually from 76.6 µM), for the others: at the top dose activation (PINK1 increase), usual class: activators; AID 624263; active means well fitted activation curve with a large enough effect; inconclusive means small, poorly fitted or top-dose-only effect; cell line not stated here; further: % of control where 0% means no effect; nearly all actives have a fitted effect of over 65% in size
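PINK1 protein, normally rapidly degraded, was detected by immunofluorescence after 24 hour compound treatment of a stable cell line. Titration data (5 concentrations) came from laser-scanning cytometry, with CCCP-treated wells as controls.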
A549 viability – A549 cytotoxicity, counter-screen for Nrf2 inhibitors | A549 ARE-Fluc cells, CellTiter-Fluor viability, 18-24 h | Potency, µM (series often up to 46 µM), for inactives: at the top dose activity change, negative = cytotoxicity, usual class: inhibitors | hit rate 0.16% among 390,000 | AID 504648; further: on the % scale 0 is the no-effect control and ±100 the full control effect
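A549 ARE_Fluc cells in 5% FBS OPTI-MEM were exposed to compounds in concentration-response for 18-24 h at 37 deg C. Viability was read by CellTiter-Fluor fluorescence (Ex 405/Em 525) after 30 min, before the luciferase read.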
Nrf2 block – inhibitors of Nrf2 signaling; A549 ARE-Fluc reporter, luciferase luminescence, 18-24 h; Potency, µM (doses to about 46 µM), inactives show at the top dose activity change, negative = inhibition, actives largely listed as inhibitors; hit rate 2.1% among 360,000; AID 504444; further: on the % scale 0 is the no-effect control and ±100 the full control effect; nearly all actives have a fitted effect of over 60% in size
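A549 ARE_Fluc cells, 5000/well, 5% FBS OPTI-MEM; compounds in dose-response, 18-24 h at 37 °C/5% CO2; CellTiter-Fluor viability read (Ex 405/Em 525), then BugLite luciferase luminescence = Nrf2 activity.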
Nrf2 ARE act – Nrf2 pathway activation | hit rate 0.31% among 410,000 | AREc32 ARE-luciferase reporter (MCF7-derived line), luminescence, 24 h | Potency, µM (doses to about 46.1 µM), inactives show top-dose activation, usual class: activators | AID 624171; further: % of control where 0% means no effect; nearly all actives have a fitted effect of over 65% in size
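ARE activation measured as luciferase luminescence (Steady-Glo, 30 min RT) in AREc32_Fluc cells after 24 hr compound exposure at 37 deg C, 5% CO2; cells seeded overnight at 1000/well in OPTI-MEM, 5% FBS.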
Active calls of the source: *; ? = inconclusive; . = not tested or not shown; [ ] = dose if it differs, or a comment. Unless noted, the call rests on the fitted dose curve; in most records, active means well fitted curve in the direction sought with a large enough effect; inconclusive means small, poorly fitted or top-dose-only effect, or another doubt; inactive means no such curve, though single readings can be large; an effect the other way counts as inactive or inconclusive. Potency means the concentration at half of the fitted maximal effect.

SMILES | Epigenetic reg | PINK1 expr mod | A549 viability | Nrf2 block | Nrf2 ARE act
CCOC(=O)N1CCC(NC(=O)c2ccc3c(c2)N(Cc2ccc(F)cc2)C(=O)c2ccccc2S3=O)CC1 (stereo unspecified) | 0% | 3% | -10% | -8% | -1%
CC(C)(C)OC(=O)Cc1nnc(-c2cc3ccccc3[nH]2)o1 | . | . | 0% | ? | .
O=C(O)CCc1cc(F)c(S(=O)(=O)N2CCN(S(=O)(=O)c3ccc4c(c3)OCCO4)CC2)cc1F | . | . | -3% | -14% | .
Cc1c(C(=O)NCc2ccc(F)cc2)sc2ncnc(NCC3CCCO3)c12 (stereo unspecified) | . | 1% | . | . | .
COc1ccc(NC(=O)c2ccc(COc3ccccc3Br)o2)cc1OC | 0% | -1% | -14% | 23µM* | 7%
CCN1C(C(=O)c2ccccc2)=C(OC(=O)COc2ccccc2)c2ccccc2S1(=O)=O | -2% | -1% | 15µM* | ? | 0%
COC(=O)c1ccccc1-c1cc(C)cc2c1OC(CNC(=O)c1cc(C)on1)C2 (stereo unspecified) | . | 0% | . | . | .
Cc1cc(C)cc(-n2ccn(Cc3ccc(F)cc3)c(=O)c2=O)c1 | 0% | 1% | 0% | 23µM* | 1%
Cc1ccc(S(=O)(=O)N2CCN(CC(=O)Nc3ccc(N4CCOCC4)cc3)CC2)cc1C | -1% | 0% | 1% | -3% | 0%
N#C/C(=C(\O)Cc1ccccc1)c1nc2ccccc2[nH]1 | 1% | 2% | -2% | . | 8%
COc1ccc(N(CC(=O)Nc2cccc(C)c2)S(=O)(=O)c2c(C)noc2C)cc1 | . | 1% | -6% | ? | -1%
Cc1ccc(Cl)cc1N1CCN(c2cccc[n+]2C)CC1 | 0% | 2% | 3% | 8.2µM* | -1%
CCOc1ccccc1Nc1nnc(SCc2nnc(-c3cc(OC)c(OC)c(OC)c3)o2)s1 | 0% | 0% | ? | 16µM* | 6%
Cc1ccc(S(=O)(=O)c2c(N)n(Cc3ccco3)c3nc4ccccc4nc23)cc1C | -8% | -5%[38.3 µM] | ? | ? | 2%
c1coc(CNc2nc(-c3cccs3)nc3ccccc23)c1 | . | . | 1% | ? | .
Cc1cc(OCC(=O)Nc2ccncc2)cc(C)c1Cl | . | 3% | 1% | 13µM* | 2%
Cc1ccc(O)c(NC(=O)c2onc(C)c2Cl)c1 | . | 0% | 5% | 4% | 8.9µM*
CC1OC(CC(=O)O)CC2=C1C(=O)c1c(O)cccc1C2=O (stereo unspecified) | . | -6% | 15µM* | 21µM* | -1%
CNc1cccc(S(=O)(=O)N2CCCN(S(=O)(=O)c3ccc4c(c3)OCCO4)CC2)c1 | . | . | -3% | -7% | .
COCCn1c(SCC(=O)c2c(-c3ccccc3)n(C)c3ccccc23)nnc1-c1ccncc1 | 0% | -1% | 0% | ? | 0%
N#C/C(=C\c1ccc(N2CCOCC2)o1)C(=O)Nc1ccc(O)cc1 | ? | ? | -18% | ? | 2%
Cc1cccc(NC(=O)Cn2c(=O)c3cccn3c3ccccc32)c1C | 0% | 0% | -17% | 23µM* | -1%
Cc1c(C(=O)N(C)C2CCOC2)sc2ncnc(NCc3ccc4c(c3)OCO4)c12 (stereo unspecified) | . | 0% | . | . | .
Cc1occc1-c1nnc(SCC(=O)Nc2nc(C(C)(C)C)cs2)o1 | 2% | 14µM* | 4%[1.84 µM] | ? | 3%
CCCNc1nc2c(c(=O)n(C)c(=O)n2C)n1CC(O)COc1ccccc1 (stereo unspecified) | -1% | -1% | 2% | 8% | -1%
SMILES | Epigenetic reg | PINK1 expr mod | A549 viability | Nrf2 block | Nrf2 ARE act
Cc1cccc(CSCc2ccc(C(=O)NC(C)C)o2)c1 | . | -1% | 1% | 21µM* | 0%
COc1cccc(CN2CCc3nnc(CCc4ccccc4)n3CC2)c1OC | . | 1% | . | . | .
CCN(CC)S(=O)(=O)c1ccc(Cl)c(C(=O)NC)c1 | 3% | 3% | -3% | 11% | 2%
Cc1nc2cc(-c3sccc3-n3cccc3)nn2c(C)c1C | 1% | 9% | 12% | 11% | 4%
N#Cc1c(C(F)(F)F)cc(-c2ccc(F)cc2)[nH]c1=O | 0% | 2% | -8% | ? | 0%
S=C(NCc1ccc(Cl)cc1)Nc1ccccc1 | -1% | 4% | -3% | 27% | 0%
Cc1ccsc1C1Cc2c(C(=O)NCc3cccnc3)c(=O)cc(C)n2-c2ccccc2S1 (stereo unspecified) | . | -1% | . | . | .
c1ccc2sc(-c3cc4c(c(OC5CCOC5)c3)OCCN(Cc3cccn3-c3nccs3)C4)nc2c1 (stereo unspecified) | . | -1% | . | . | .
COc1ccc(CNC(=O)Cc2c(C)c3ccc(O)cc3oc2=O)cc1 | 2% | 9% | 9% | -10% | 0%
CC(C)(C)OC(=O)NCCCCCNC(=O)c1nc[nH]c1C(=O)NCc1ccc(CNC(=O)OC(C)(C)C)cc1 | . | 11% | ? | 13µM* | -2%
CN(C)CCNC(=O)c1ccc(-n2c(-c3ccccc3)cc3c2CCCC3)cc1 | 3% | 0% | 0% | 23µM* | 11µM*
CSc1cccc(Nc2ccc(S(=O)(=O)N3CCOCC3)cc2[N+](=O)[O-])c1 | . | 0% | -10% | 18µM* | 0%
O=c1c(/C=C(\O)c2ccc(F)cc2)nc2ccccc2n1-c1ccccc1 | 13µM* | 28% | 15% | -25% | -1%
COc1ccccc1NS(=O)(=O)c1ccc(C(=O)N2CCCC(C(F)(F)F)C2)cc1 (stereo unspecified) | . | 1% | -8% | 23µM* | 0%
Cc1c(C)c2cccnc2c2ncccc12 | . | 0% | 5.8µM* | ? | 4%
O=C(N/N=C/C(Br)=C/c1ccccc1)C1CC1 | 4% | 5% | -3% | ? | 20µM*
COc1cc(C(=O)N/N=C(\C)c2ccccn2)cc(OC)c1OC | . | 1% | ? | 5% | -1%
O=C(NCCc1csc(-c2ccc(C(F)(F)F)cc2)n1)c1cccs1 | 0% | 1% | -2% | 26µM* | 0%
Cn1c(CSc2nc3ccc(Br)cc3[nH]2)nc2ccccc21 | 0% | . | ? | 21µM* | 3%
